Source: PubChem BioAssay (NCATS)
A number with no mark means an inactive call. Results filed as inconclusive are left out. Activity calls are given as the source filed them. The call rests on the fitted dose curve; in most records, active means well fitted curve in the direction sought with a large enough effect; inconclusive means small, poorly fitted or top-dose-only effect, or another doubt; inactive means no such curve, though single readings can be large; an effect the other way counts as inactive or inconclusive.

Target: Cytochrome P450 3A4 (Homo sapiens) (UniProt P08684)
Sequence (P08684 whole entry, looked up): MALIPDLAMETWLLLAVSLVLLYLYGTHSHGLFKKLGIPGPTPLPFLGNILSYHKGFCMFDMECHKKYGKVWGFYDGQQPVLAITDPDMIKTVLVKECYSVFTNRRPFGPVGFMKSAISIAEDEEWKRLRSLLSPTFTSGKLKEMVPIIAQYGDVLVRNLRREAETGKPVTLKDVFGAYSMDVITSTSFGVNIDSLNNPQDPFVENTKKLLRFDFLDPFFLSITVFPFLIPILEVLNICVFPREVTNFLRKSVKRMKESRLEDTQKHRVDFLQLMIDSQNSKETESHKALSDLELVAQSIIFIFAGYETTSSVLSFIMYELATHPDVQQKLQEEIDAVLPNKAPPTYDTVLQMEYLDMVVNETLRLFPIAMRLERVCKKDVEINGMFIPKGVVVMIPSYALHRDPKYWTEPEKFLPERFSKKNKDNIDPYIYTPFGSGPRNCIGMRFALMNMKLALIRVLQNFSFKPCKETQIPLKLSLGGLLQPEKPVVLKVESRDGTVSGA
Assay: qHTS Assay for Inhibitors and Substrates of Cytochrome P450 3A4 (AID 884); further: nearly all actives have a fitted effect of over 50% in size; further: potency means the concentration at half of the fitted maximal effect; on activity change, negative = inhibition: on the % scale 0 is the no-effect control and ±100 the full control effect
Conditions: recombinant CYP3A4, Luciferin-PPXE luminescence; series mostly up to 57.1 µM; activity change, negative = inhibition: at the top concentration
Summary of the method: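 20 nM human CYP3A4 with 25 uM Luciferin-PPXE (at KM) in 200 mM KPO4, preincubated 10 min with compound; NADPH regeneration started a 60 min RT reaction. Luciferin detected by luminescence, normalized to 57 uM ketoconazole as full inhibition.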

| SMILES | activity change, negative = inhibition [%] | Potency |
| --- | --- | --- |
| CCCCCCc1ccc(-c2ccc(C#N)cc2)cc1 | -4.66 |  |
| Nc1cnn([C@@H]2O[C@H](CO)[C@@H](O)[C@H]2O)c(=O)n1 | 7.63 |  |
| CCCCCCCCOc1ccc(C(=O)O)cc1 | -14.8 |  |
| Oc1c(Cl)cc(Cl)c(Cl)c1Cl | 29.3 |  |
| CC(C)OCC1CO1 (stereo not drawn) | -10.4 |  |
| C/C(Cl)=C/CCl | -9.5 |  |
| CCCCNCC | -7.5 |  |
| O=c1[nH]ncc2ccccc12 | 6.48 |  |
| c1ccc(COCc2ccccc2)cc1 | 10 |  |
| O=[N+]([O-])c1cccc(I)c1 | 13.8 |  |
| Nc1ccc2c(c1)C(=O)c1ccccc1C2=O |  | 2.51 µM (active) |
| c1ccc2c(c1)ccc1ccccc12 | -0.78 |  |
| Nc1ccc(N=Nc2ccccc2)c(N)c1 |  | 12.6 µM (active) |
| Cc1ccc(C(=O)O)cc1[N+](=O)[O-] | 1.75 |  |
| COc1ccc([N+](=O)[O-])cc1N | -21.7 |  |
| OCC(CO)(CBr)CBr | -10.1 |  |
| Nc1cc(C(=O)O)c(O)c(S(=O)(=O)O)c1 | 8.87 |  |
| c1ccncc1 | -8.12 |  |

| SMILES | activity change, negative = inhibition [%] | Potency |
| --- | --- | --- |
| CC(=O)OC1CC(C)OC(C)O1 (stereo not drawn) | 4.19 |  |
| O=C(OCc1ccccc1)c1ccccc1O | -10.2 |  |
| C/C=C/C=C/C=O | -10.6 |  |
| c1c[nH]cn1 | -24.9 |  |
| c1ccc(SCCSc2ccccc2)cc1 | -7.55 |  |
| O=C(O)/C=C/c1ccc(/C=C/C(=O)O)cc1 | -15.2 |  |
| CCCCOC(=O)COc1ccc(Cl)cc1Cl | -6.46 |  |
| CC(=O)OC(C(=O)c1ccccc1)c1ccccc1 (stereo not drawn) | 34.9 |  |
| CCCCCCN | -12.5 |  |
| CC(=O)Nc1cccc(C)c1 | -7.15 |  |
| CCC(Cl)CC(Cl)C(Cl)C(Cl)C(Cl)C(C)Cl (stereo not drawn) | -19.7 |  |
| CCc1ccc(C(c2ccc(CC)cc2)C(Cl)Cl)cc1 | -17.9 |  |
| C[C@@H]1CC2(OC(O)[C@]3(C)O[C@H]23)O[C@H]2C[C@@]3(C)[C@@H]4CC[C@H]5C(C)(C)C(O[C@@H]6OC[C@@H](O)[C@H](O)[C@H]6O)CC[C@@]56C[C@@]46CC[C@]3(C)[C@@H]12 (stereo partly drawn) | -29.6 |  |
| O=[N+]([O-])c1ccccc1Nc1ccccc1 | -17.5 |  |
| C=CC1CO1 (stereo not drawn) | 1.07 |  |
| COc1cc(-c2ccc(N=C=O)c(OC)c2)ccc1N=C=O |  | 12.6 µM (active) |
| CCOC(=O)C1OC1c1ccccc1 (stereo not drawn) | -2.78 |  |

Target: Cytochrome P450 3A4 (Homo sapiens) (UniProt P08684)
Assay: qHTS Assay for Activators of Cytochrome P450 3A4 (AID 885); further: nearly all actives have a fitted effect of over 65% in size
Conditions: recombinant CYP3A4, Luciferin-PPXE luminescence, 60 min; series mostly up to 11.4 µM; activity change, positive = activation: at the top concentration
Summary of the method: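 Human CYP3A4 (20 nM) with Luciferin-PPXE at 25 uM (its KM) in 200 mM KPO4; 10 min compound preincubation, then NADPH regeneration and 60 min reaction at RT. Luciferin read by luminescence; normalized to 57 uM ketoconazole full inhibition.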

| SMILES | activity change, positive = activation |
| --- | --- |
| Nc1ccc2c(c1)C(=O)c1ccccc1C2=O | -97.8% [at 57.1 µM] |
| COc1cc(-c2ccc(N=C=O)c(OC)c2)ccc1N=C=O | -78.3% [at 57.1 µM] |
| COc1ccc(C(=O)Nc2ccccc2)cc1[N+](=O)[O-] | -44.3% [at 57.1 µM] |
